Only some compounds are listed: those with a hit (about 1.3% of all), similar ones and a draw of the others.
FEN1 inh-1 = qHTS Assay for the Inhibitors of Human Flap endonuclease 1 (FEN1) | Potency, µM (highest dose often 114 µM), hits mostly inhibitors | Recombinant FEN1 flap cleavage, fluorescence, 15 min | 0.35% of 390,000 active; further: nearly all actives have a fitted effect of over 65% in size
Target sequence (P39748 whole entry, looked up): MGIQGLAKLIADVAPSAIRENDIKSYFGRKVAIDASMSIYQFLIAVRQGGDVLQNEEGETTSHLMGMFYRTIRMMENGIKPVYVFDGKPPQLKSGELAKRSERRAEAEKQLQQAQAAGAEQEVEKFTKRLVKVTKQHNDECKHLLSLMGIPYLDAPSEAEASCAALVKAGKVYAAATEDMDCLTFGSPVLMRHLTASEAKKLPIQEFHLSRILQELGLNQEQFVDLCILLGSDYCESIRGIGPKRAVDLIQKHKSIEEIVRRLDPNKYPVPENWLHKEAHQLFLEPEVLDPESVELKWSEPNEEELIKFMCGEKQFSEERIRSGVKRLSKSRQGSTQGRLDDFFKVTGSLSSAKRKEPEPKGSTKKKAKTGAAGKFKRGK
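Read-out was taken twice, immediately and after 15 min, following addition of 50 nM substrate to 10 nM FEN1 that had sat with test compound for 15 min at room temperature. Curves came from a four-parameter Hill model.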
PGK inhibitor = qHTS Assay to Find Inhibitors of Phosphoglycerate Kinase; PGK/GAPDH coupled, Kinase-Glo luminescence, 60 min; AID 602233, 2012; 0.043% of 380,000 active; Potency, µM (doses to about 57.5 µM), most hits filed as inhibitors; Phosphoglycerate kinase, glycosomal (Trypanosoma brucei brucei), P07378; further: nearly all actives have a fitted effect of over 60% in size
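Recombinant glycosomal PGK reaction used 1,3-bisphosphoglycerate generated in-well by GAPDH (100nM final) in 100mM TEA pH 7.6, 5mM MgCl2, 0.01% Tween-20. After 60 minutes at room temperature, ATP was read by Kinase-Glo Plus luminescence end-point.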
GRP78 ERSR act = qHTS for Inducers of the Endoplasmic Reticulum Stress Response (ERSR) in Human Glioma: qHTS; U87-MG GRP78 promoter luciferase reporter, 16 h; 0.02% of 420,000 active; Potency, µM, most hits filed as activators; AID 602332, 2012; further: series mostly up to about 76 µM; nearly all actives have a fitted effect of over 35% in size
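Stably transfected U87-MG glioma cells carrying a GRP78-based luciferase sensor; 16 h compound incubation. Luminescence end-point read 10 min after Bright-Glo addition at room temperature.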
WRN inhibitor = qHTS for Inhibitors of WRN Helicase. Bifunctional 3'-5' exonuclease/ATP-dependent helicase WRN (Homo sapiens), Q14191. WRN helicase unwinding, fluorescent forked duplex, kinetic. Potency, µM (highest dose often 114 µM), actives largely listed as inhibitors. 0.46% of 360,000 active. AID 651768, 2012; further: nearly all actives have a fitted effect of over 55% in size
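Enzyme (20 nM final) and test compound sit together 15 min at room temperature before substrate addition. Substrate is a single-forked duplex oligonucleotide (100 nM) labelled with fluorophore and quencher, with 2 mM ATP; helicase unwinding raises red fluorescence, read kinetically.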
Pin1 inh = qHTS Assay to Find Inhibitors of Pin1. Pin1 FP peptide displacement, HiFluor488, 10 min. Potency, µM (series often up to 115 µM), usual class: inhibitors. 0.009% of 390,000 active; active means well fitted inhibition curve with a large enough effect in the polarisation, with a control signal flat, not every such curve was filed as active; inconclusive means small, poorly fitted or top-dose-only effect, or effect the other way, or a change in a side signal; inactive means no such curve, though single readings can be large or run the other way; the % refers to the polarisation
Target sequence (Q13526 whole entry, looked up): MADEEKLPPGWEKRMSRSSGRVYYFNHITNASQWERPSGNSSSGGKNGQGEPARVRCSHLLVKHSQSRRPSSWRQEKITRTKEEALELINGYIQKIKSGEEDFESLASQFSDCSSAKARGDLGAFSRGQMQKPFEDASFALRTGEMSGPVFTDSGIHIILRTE
PI5P4Ka inh = qHTS for Inhibitors of phosphatidylinositol 5-phosphate 4-kinase (PI5P4K); Phosphatidylinositol 5-phosphate 4-kinase type-2 alpha (Homo sapiens), P48426; AID 652105, 2013; max response, %; PI5P4Kalpha enzyme, ADP-Glo luminescence, 60 min; stronger effect = lower value; 1.2% of 330,000 active; active means max response of -50% or lower; inconclusive means between -30% and -50%; inactive means -30% or higher; further: value at the top dose of about 77 µM
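Controls without substrate or without enzyme flank wells where PI5P4Kalpha converts substrate using 5 microM ATP (final). Incubation lasts 60 minutes at room temperature; ADP formed is read by ADP-Glo luminescence.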
FEN1 inh-2 = qHTS Assay for the Inhibitors of FEN1: Confirmatory Assay for Cherry-picked Compounds; shares compounds with FEN1 inh-1; FEN1 flap cleavage, TAMRA/BHQ2 fluorogenic DNA substrate; Potency, µM, most hits filed as inhibitors; 79% of 880 active; AID 720498, 2013; further: nearly all actives have a fitted effect of over 60% in size
Large screens that a line does not name were inactive (follow-up assays come after a bar, where shown). Unless noted, the call rests on the fitted dose curve; in most records, active means well fitted curve in the direction sought with a large enough effect; inconclusive means small, poorly fitted or top-dose-only effect, or another doubt; inactive means no such curve, though single readings can be large; an effect the other way counts as inactive or inconclusive.

O=C(NCc1ccccc1C(F)(F)F)c1cccc2c1C(=O)c1ccc(N3CCC(N4CCCCC4)CC3)cc1S2(=O)=O	none (no result: FEN1 inh-1, Pin1 inh) | FEN1 inh-2 76
O=C1CN(C(=O)COC(=O)c2ccc([N+](=O)[O-])o2)c2ccccc2N1	FEN1 inh-1 inconclusive | FEN1 inh-2 19
CC1(C)C(=O)Nc2ccccc2N1C(=O)COC(=O)c1ccc([N+](=O)[O-])o1	FEN1 inh-1 20µM | FEN1 inh-2 19
Cc1ncc2c(c1CNC(=O)c1cncs1)CCN(C(=O)c1csc(-c3cccs3)n1)C2	none (no result: FEN1 inh-1, PGK inhibitor, WRN inhibitor, Pin1 inh, PI5P4Ka inh)
CCC1CCCCN1CCCNC(=O)c1cc2c(Cl)nc3ccc(C)cc3c2s1 (stereo not given)	FEN1 inh-1 89µM (no result: WRN inhibitor, PI5P4Ka inh) | FEN1 inh-2 inconclusive
COc1cccc(C2c3c(ncn(-c4ccc(C#N)cc4)c3=N)Oc3ccc4ccccc4c32)c1 (stereo not given)	none (no result: FEN1 inh-1, PGK inhibitor, GRP78 ERSR act, WRN inhibitor, PI5P4Ka inh)
c1cncc(OC2CCN(Cc3ccc4c(c3)CN(Cc3ccc5c(c3)OCCO5)CCO4)CC2)c1	none (no result: FEN1 inh-1, PGK inhibitor, WRN inhibitor, Pin1 inh, PI5P4Ka inh)
CC1=CC2=NC(=O)/C(=C\c3cc(C)n(-c4ccccc4F)c3C)C(=N)N2O1	none
Cc1csc(N/N=C/c2ccc(O)c([N+](=O)[O-])c2)n1	FEN1 inh-1 79µM, WRN inhibitor inconclusive, Pin1 inh inconclusive, PI5P4Ka inh -75 | FEN1 inh-2 67
CCN(Cc1ccncc1)Cc1ccc2c(c1)CN(C(=O)c1ccc(C)cc1)CCO2	none (no result: FEN1 inh-1, PGK inhibitor, WRN inhibitor, Pin1 inh, PI5P4Ka inh)
CC1=NC(Nc2nc(C)c3ccccc3n2)=NC(C)(C)C1	FEN1 inh-1 40µM | FEN1 inh-2 48
COCCN=c1scc(-c2ccco2)n1/N=C/c1ccc(O)c(O)c1O	FEN1 inh-1 35µM, WRN inhibitor 28µM, Pin1 inh inconclusive, PI5P4Ka inh -85 | FEN1 inh-2 inconclusive
O=C(NCc1ccccc1C(F)(F)F)c1cccc2c1C(=O)c1ccc(N3CCOCC3)cc1S2(=O)=O	Pin1 inh inconclusive
Cc1[nH]c2ccccc2c1/C=C/c1cc[n+](C)cc1	FEN1 inh-1 inconclusive, Pin1 inh inconclusive | FEN1 inh-2 inconclusive
O=C1CN(C(=O)COC(=O)c2ccc([N+](=O)[O-])s2)c2ccccc2N1	FEN1 inh-1 inconclusive, GRP78 ERSR act inconclusive | FEN1 inh-2 7.6
Nc1cc(S(=O)(=O)O)cc([N+](=O)[O-])c1O	FEN1 inh-1 inconclusive, PGK inhibitor inconclusive, WRN inhibitor inconclusive, Pin1 inh inconclusive | FEN1 inh-2 inconclusive
COCC1=C(C(=O)OC(C)OC(=O)OC(C)C)N2C(=O)C(NC(=O)/C(=N\OC)c3csc(N)n3)C2SC1 (stereo not given)	none (no result: FEN1 inh-1, PGK inhibitor, WRN inhibitor, Pin1 inh, PI5P4Ka inh)
Cc1ccc2nc(Cl)c3cc(C(=O)NCCCN4CCCC4)sc3c2c1	FEN1 inh-1 22µM | FEN1 inh-2 48
CC(C)c1c(C(=O)NCc2ccccn2)cnn1-c1nccc(-c2ccccc2F)n1	none (no result: FEN1 inh-1, PGK inhibitor, WRN inhibitor, Pin1 inh, PI5P4Ka inh)
COc1ccccc1N1C(=N)S/C(=C\c2ccc(-c3ccccc3C(=O)O)o2)C1=O	FEN1 inh-1 45µM, WRN inhibitor 28µM, Pin1 inh inconclusive, PI5P4Ka inh inconclusive | FEN1 inh-2 inconclusive
Cc1ncc2c(c1CNC(=O)c1ccc3c(c1)OCO3)CCN(C(=O)/C=C/c1ccccc1Cl)C2	none (no result: FEN1 inh-1, PGK inhibitor, WRN inhibitor, Pin1 inh, PI5P4Ka inh)
CCCCN(C)C1=CC2=CC(=C(C#N)C#N)CCC2CC1 (stereo not given)	FEN1 inh-1 22µM, WRN inhibitor inconclusive, Pin1 inh inconclusive | FEN1 inh-2 76
COc1ccc(C(=O)N2CCCC(c3nc(SCc4ccccn4)ncc3C)C2)cc1F (stereo not given)	none (no result: FEN1 inh-1, PGK inhibitor, WRN inhibitor, Pin1 inh, PI5P4Ka inh)
C=CCn1c(SCC(=O)NC23CC4CC(CC(C4)C2)C3)nc2cc(C(=O)O)ccc2c1=O	none
C1=C(c2ccc3c(c2)CN(Cc2cccn2-c2ncccn2)CCO3)Cc2ccccc21	none (no result: FEN1 inh-1, PGK inhibitor, WRN inhibitor, Pin1 inh, PI5P4Ka inh)

Bioassay records (PubChem)
